In PubChem BioAssay one finds composite z-score and z-score data, which are given here for 14 compounds.

Calls of active or inactive are those of the source.

Experiment [1] can be described thus: anti-His antibody binders, primary screen, artefact control for SMM control protein annotation, biochemical, small-molecule microarray, 635 nm fluorescence (AID 1128).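 Note: score merges feature fluorescence with signal-to-noise for each printed compound spot.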 The settings on record: anti-His Alexa647 antibody binding, higher = more signal.
Experiment [2] deals with Human papillomavirus type 1a E7 protein (residues 1-88). Nature of the experiment: HPV1a E7 small-molecule binders, primary screen, biochemical, small-molecule microarray, residues 1-88, 635 nm (AID 1129). The settings on record: small-molecule microarray binding, fluorescence 635 nm; higher = more signal.
In experiment [3] the target is Focal adhesion kinase 1 (Homo sapiens) (UniProt Q05397). Description: small-molecule microarray binders of FAK, primary screen, biochemical, 635/667 nm fluorescence, BSA, DTT (AID 1130).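 Note: composite of spot emission at 667 nm and signal to noise over triplicate slides.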 The settings on record: PTK2 binding, 635 nm fluorescence, higher = more signal.
The test system of experiment [4] is Fibrinogen (Alexa647-labelled). Nature of the experiment: fibrinogen binders on compound microarrays, profiling panel, artefact control for SMM control-protein annotation, biochemical, small-molecule microarray, 635/667 nm fluorescence (AID 1131).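 Note: z-score merges 667 nm fluorescence with per-spot signal-to-noise over triplicate slides.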 The settings on record: fibrinogen-A647 binding fluorescence, higher = more signal.
In experiment [5] the target is Follistatin (Homo sapiens) (UniProt P19883). Description: follistatin binders on small-molecule microarrays, primary screen, biochemical, small-molecule microarray, 635/667 nm fluorescence (AID 1132). The settings on record: FST binding, 635 nm fluorescence, higher = more signal.
Experiment [6] deals with Fibroblast growth factor 2 (Homo sapiens) (UniProt P09038). Description: FGF2 binders on small-molecule microarrays, primary screen, biochemical, small-molecule microarray, 635/667 nm fluorescence (AID 1133). The settings on record: small-molecule microarray binding, FGF2, fluorescence 635/667; higher = more signal.
Experiment [7] can be described thus: mitochondrial membrane potential change in A549 cells, profiling panel, cell-based, JC-1 fluorescence, basal, 24 h, 100 nL (AID 1138).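 Note: A549 lung adenocarcinoma cells under basal conditions with no added stimulus; test concentration not given here.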 The settings on record: higher = more signal.
The test system of experiment [8] is Lefty1. Description: Lefty1 binders on small-molecule microarrays, primary screen, biochemical, small-molecule microarray, 635/667 nm fluorescence (AID 1139). The settings on record: small-molecule microarray binding, fluorescence 635/667; higher = more signal.
The test system of experiment [9] is wheat germ agglutinin (Triticum aestivum), Alexa647-labelled. Nature of the experiment: wheat germ agglutinin binders on compound microarrays, profiling panel, artefact control for SMM control-protein annotation, biochemical, small-molecule microarray, 635/667 nm fluorescence (AID 1140).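 Note: score merges 667 nm feature emission with signal to noise over triplicate slides.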 The settings on record: WGA-A647 binding, 635 nm fluorescence, higher = more signal.

Experiment [10] concerns the target Luciferin 4-monooxygenase (Photinus pyralis) (UniProt P08659). Description: firefly luciferase enzyme inhibitors, primary screen, biochemical, luminescence, purified enzyme, 2006 set (AID 1141).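 Note: cell-free assay with purified firefly luciferase at 100 ng per well in PBS; test concentration not given here.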 The settings on record: SteadyGlo luminescence, 30 min, higher = more signal, called active from +8 up or from −8 down.

Sequence of Focal adhesion kinase 1 (Homo sapiens) (Q05397 whole entry, looked up): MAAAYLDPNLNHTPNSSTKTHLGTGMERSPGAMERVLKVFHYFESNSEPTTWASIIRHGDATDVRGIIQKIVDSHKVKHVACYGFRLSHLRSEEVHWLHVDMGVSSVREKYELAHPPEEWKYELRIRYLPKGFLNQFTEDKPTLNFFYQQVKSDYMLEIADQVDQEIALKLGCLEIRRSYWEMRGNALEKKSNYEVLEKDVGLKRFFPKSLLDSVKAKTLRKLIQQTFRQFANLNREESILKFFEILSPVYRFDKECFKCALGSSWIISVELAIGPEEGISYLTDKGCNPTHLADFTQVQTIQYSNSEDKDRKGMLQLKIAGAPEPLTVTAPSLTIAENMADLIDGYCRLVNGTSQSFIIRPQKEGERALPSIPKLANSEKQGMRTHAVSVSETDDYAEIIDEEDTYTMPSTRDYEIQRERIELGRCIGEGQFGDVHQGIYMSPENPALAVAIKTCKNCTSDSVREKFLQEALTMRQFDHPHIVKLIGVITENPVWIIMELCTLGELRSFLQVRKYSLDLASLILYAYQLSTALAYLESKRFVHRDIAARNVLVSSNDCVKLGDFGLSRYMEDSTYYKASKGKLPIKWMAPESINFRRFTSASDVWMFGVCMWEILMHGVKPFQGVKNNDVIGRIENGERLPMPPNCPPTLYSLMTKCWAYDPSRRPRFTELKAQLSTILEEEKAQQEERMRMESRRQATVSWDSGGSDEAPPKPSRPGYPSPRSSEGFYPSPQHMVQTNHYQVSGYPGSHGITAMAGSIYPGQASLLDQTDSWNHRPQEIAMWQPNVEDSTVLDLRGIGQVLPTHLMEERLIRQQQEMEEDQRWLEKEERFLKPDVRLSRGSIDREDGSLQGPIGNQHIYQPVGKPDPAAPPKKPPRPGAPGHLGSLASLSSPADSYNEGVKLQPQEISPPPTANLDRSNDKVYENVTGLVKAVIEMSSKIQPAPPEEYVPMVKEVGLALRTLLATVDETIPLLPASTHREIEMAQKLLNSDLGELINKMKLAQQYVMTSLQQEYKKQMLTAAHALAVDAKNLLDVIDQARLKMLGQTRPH
Sequence of Follistatin (Homo sapiens) (P19883 whole entry, looked up): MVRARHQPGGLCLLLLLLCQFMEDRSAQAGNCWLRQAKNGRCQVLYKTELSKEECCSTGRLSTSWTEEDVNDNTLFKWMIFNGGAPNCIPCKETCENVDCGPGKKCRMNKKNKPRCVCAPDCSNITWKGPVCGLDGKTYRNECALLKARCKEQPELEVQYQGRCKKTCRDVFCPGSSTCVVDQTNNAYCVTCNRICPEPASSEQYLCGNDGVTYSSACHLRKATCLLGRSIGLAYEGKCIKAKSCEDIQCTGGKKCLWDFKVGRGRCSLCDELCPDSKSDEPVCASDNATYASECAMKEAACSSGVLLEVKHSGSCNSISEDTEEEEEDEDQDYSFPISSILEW
Sequence of Luciferin 4-monooxygenase (Photinus pyralis) (P08659 whole entry, looked up): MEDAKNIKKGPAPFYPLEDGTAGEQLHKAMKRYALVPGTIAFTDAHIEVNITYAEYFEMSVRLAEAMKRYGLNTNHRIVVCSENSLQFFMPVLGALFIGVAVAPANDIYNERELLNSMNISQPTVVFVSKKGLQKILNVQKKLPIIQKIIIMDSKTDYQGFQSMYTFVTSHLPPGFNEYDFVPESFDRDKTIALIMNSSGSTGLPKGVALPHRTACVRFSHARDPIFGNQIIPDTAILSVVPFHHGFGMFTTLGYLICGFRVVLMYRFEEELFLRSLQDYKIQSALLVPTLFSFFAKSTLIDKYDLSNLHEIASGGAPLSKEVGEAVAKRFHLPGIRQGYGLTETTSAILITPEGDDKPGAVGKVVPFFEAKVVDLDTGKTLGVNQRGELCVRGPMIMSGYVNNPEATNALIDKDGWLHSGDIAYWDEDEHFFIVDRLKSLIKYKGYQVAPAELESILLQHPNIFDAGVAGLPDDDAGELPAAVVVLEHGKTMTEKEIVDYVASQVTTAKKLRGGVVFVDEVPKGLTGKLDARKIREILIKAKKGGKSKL
Sequence of Fibroblast growth factor 2 (Homo sapiens) (P09038 whole entry, looked up): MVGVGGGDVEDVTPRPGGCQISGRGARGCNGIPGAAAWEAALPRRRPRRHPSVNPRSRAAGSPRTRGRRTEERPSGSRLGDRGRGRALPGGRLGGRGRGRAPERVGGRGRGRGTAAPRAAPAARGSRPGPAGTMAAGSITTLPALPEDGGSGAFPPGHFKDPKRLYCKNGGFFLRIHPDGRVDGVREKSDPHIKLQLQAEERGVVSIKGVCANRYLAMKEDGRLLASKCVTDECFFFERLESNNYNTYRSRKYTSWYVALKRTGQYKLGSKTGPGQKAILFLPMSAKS

Take `COC(=O)[C@@]1(Cc2ccccc2)[C@H]2c3cc(C(=O)N4CCCC4)[nH]c3C[C@H]2CN1C(=O)c1ccccc1`: the composite z-score is 0.886 in experiment [1]; -0.0205 in experiment [2]; 1.24 in experiment [3]; 0.664 in experiment [4]; -0.382 in [5]; -0.757 in experiment [6]. For the same compound, the composite z-score in experiment [8] was -0.826; in [9] it was -0.129. Also, the z-score in experiment [7] is 0.709; in experiment [10], 1.18 (inactive).
In the case of `O=C(NC1CC1)[C@@H]1c2ccccc2C(=O)N(Cc2ccccc2)[C@H]1c1ccc(CO)cc1`, the composite z-score in experiment [1] is 0.522; in experiment [2] it was 0.802; in experiment [3] it was -0.747; in experiment [4], 0.497; in experiment [5] it was 0.665; in [6], 0.483. Besides, the composite z-score was 0.626 in experiment [8] and 0.905 in experiment [9]. Besides, the z-score in experiment [7] is 2.09; in experiment [10] it was 0.017 (inactive).
For the compound `CCOC(=O)C[C@H]1[C@H](OC(=O)c2ccc(-c3ccccc3)cc2)[C@@H](NC(=O)C2CCCCC2)c2cc(OCCCO)ccc2N1C(=O)c1ccccc1`, the composite z-score turned out to be 0.0672 in experiment [1]; 0.755 in experiment [2]; 0.559 in experiment [3]; 0.845 in experiment [4]; 0.461 in experiment [5]; 0.406 in experiment [6]. In addition, the composite z-score in experiment [8] was determined as 0.544; in [9], 0.207. Further, the z-score in experiment [7] was 0.0651; in [10], 0.0421 (inactive).
For the compound `CC(C)CNC(=O)[C@@]1(c2ccc([N+](=O)[O-])cc2)CC(=O)N(C2CCCCC2)[C@@H]1c1ccc(CO)cc1I`, the composite z-score in [1] was -0.423; in [2] it was 0.676; in [3] it was 0.295; in experiment [4] it was -0.106; in experiment [5], -0.0906; in experiment [6], 0.669. The values for the composite z-score in [8] and in experiment [9] were -0.411 and 1.15, respectively. Moreover, the z-score in experiment [7] is 1.86; in [10], -0.712 (inactive).
In the case of `Cc1ccc(S[C@]2(C(=O)NCC(C)C)CC(=O)N(Cc3ccccc3Cl)[C@@H]2c2ccc(CO)cc2I)cc1`, the composite z-score in experiment [1] is 0.231; in experiment [2], 0.132; in experiment [3], -0.47; in experiment [4], 0.137; in [5], -0.142; in experiment [6], -0.131. The composite z-score in experiment [8] was -0.7; in [9], 0.231. Besides, the z-score in experiment [7] was -0.204; in experiment [10] it was 0.272 (inactive).
As for `C=CCC(OC(C)=O)[C@@H]1[C@@H](N(Cc2cc3ccccc3o2)C(=O)Cc2ccc(F)cc2)c2cc(OCCCO)ccc2N1C(=O)c1ccc2ccccc2n1` (stereo not given in full), the composite z-score in experiment [1] is 0.055; in [2] it was -0.694; in experiment [3], 0.0919; in experiment [4] it was 0.271; in [5], 0.147; in [6], -0.0144. The composite z-score was -0.189 in experiment [8] and 0.0937 in experiment [9]. Moreover, the results for the z-score in [7] and in [10] were 0.728 and -0.997 (inactive), respectively.
Regarding `COCC(=C=CC[C@H](O)c1cccc(OCCO)c1)C[C@H](O)c1ccccn1`, the composite z-score in experiment [1] was 0.344; in experiment [2] it was 0.273; in experiment [3], -0.296; in experiment [4], 0.521; in experiment [5] it was 1.37; in experiment [6], 0.89. The composite z-score was determined as 1.37 in [8] and 0.613 in [9]. Also, the z-score in experiment [7] was 1.07; in [10] it was -0.266 (inactive).
With `CN(C)CCCNC(=O)[C@@]1(C)c2ccccc2C(=O)N(Cc2cc(C(F)(F)F)cc(C(F)(F)F)c2)[C@H]1c1ccc(CO)cc1`, the composite z-score in experiment [1] was -0.216; in experiment [2], -0.446; in [3], -0.24; in experiment [4], -2.28; in experiment [5] it was -0.775; in experiment [6], -0.762. Further, the values for the composite z-score in experiment [8] and in experiment [9] were -1.03 and -0.973, respectively. The z-score in experiment [7] was -0.0872; in experiment [10], 0.386 (inactive).
Take `COCCCNC(=O)[C@]1(Cc2ccccc2N=[N+]=[N-])N=C(c2ccc(OCCCO)cc2)O[C@@H]1c1ccccc1N=[N+]=[N-]`: the composite z-score in experiment [1] was 2.22; in experiment [2], 1.19; in experiment [3] it was 0.356; in experiment [4], 0.983; in [5], 0.778; in experiment [6] it was -0.165. The composite z-score in [8] was -0.252; in experiment [9], 0.676. Besides, the z-score was -0.214 in experiment [7] and -3.27 (inactive) in experiment [10].
With `CN1C(=O)C2C=CC(C(O)c3c(F)cccc3Cl)N(Nc3ccccc3)C2C1=O` (stereo not given), the composite z-score in experiment [1] was -0.0126; in [2], -0.105; in experiment [3], 0.464; in [4] it was 0.978; in experiment [5], 1.03; in experiment [6], -0.166. Moreover, the composite z-score was -0.309 in experiment [8] and 1.05 in experiment [9]. The z-score in experiment [7] is 1.14; in experiment [10] it was 0.565 (inactive).
In the case of `CC(=O)n1cc(C(O)C2C=CC3C(=O)N(Cc4ccccc4)C(=O)C3N2n2cnnc2)c2ccccc21` (stereo not given), the composite z-score in experiment [1] is 0.483; in [2] it was 0.0022; in [3], 0.418; in [4] it was 0.948; in experiment [5], 0.0251; in experiment [6] it was -0.465. Further, the composite z-score was found to be 0.204 in experiment [8] and 0.505 in experiment [9]. For the same compound, the values for the z-score in experiment [7] and in experiment [10] were -0.463 and 0.702 (inactive), respectively.
For `NCCCCCCNC(=O)[C@H]1C[C@H]2C(=O)N[C@@H](Cc3ccccc3)C(=O)N2[C@H]1c1ccc(O)cc1`, the composite z-score in experiment [1] was 2.04; in experiment [2], 0.692; in [3], 0.937; in [4] it was 0.999; in [5] it was 1.32; in [6], 0.619. For the same compound, the values for the composite z-score in [8] and in experiment [9] were 0.795 and 1.1, respectively. The results for the z-score in experiment [7] and in [10] were -0.267 and 0.166 (inactive), respectively.
Take `C=C(CCCC)C(=O)CC[C@@H](OC(=O)c1ccccc1-c1ccccc1C(=O)O)c1cccc(OCCO)c1`: the composite z-score in experiment [1] is -0.0724; in experiment [2], 0.53; in experiment [3], 0.113; in [4], 0.834; in [5] it was 1.43; in experiment [6], 1.56. Moreover, the composite z-score in [8] was 1.68; in experiment [9], -0.0168. The z-score in experiment [7] is 0.317; in [10], -2.33 (inactive).
As for `CCCCC(=C=CC[C@@H](O)c1ccc(OCCO)cc1)C[C@@H](O)COCc1ccccc1`, the composite z-score in experiment [1] is 0.0164; in experiment [2], -0.445; in experiment [3] it was -0.0498; in [4], -1.01; in experiment [5] it was 1.31; in experiment [6] it was 0.567. The composite z-score in experiment [8] was 0.973; in [9], 0.614. Also, the z-score in experiment [7] was 1.72; in experiment [10], -1.58 (inactive).
